# USP1-UAF1 inh = blocks the human USP1/UAF1 deubiquitinase complex; O94782; recombinant USP1/UAF1, Ub-Rhodamine cleavage fluorescence; Potency, µM (highest dose often 57.1 µM), without a hit: at the top dose activity change, negative = inhibition, most hits filed as inhibitors; hit rate 0.23% among 390,000; AID 743255; further: potency means the concentration at half of the fitted maximal effect; on the % scale 0 is the no-effect control and ±100 the full control effect; nearly all actives have a fitted effect of over 60% in size
# Target sequence (O94782 whole entry, looked up): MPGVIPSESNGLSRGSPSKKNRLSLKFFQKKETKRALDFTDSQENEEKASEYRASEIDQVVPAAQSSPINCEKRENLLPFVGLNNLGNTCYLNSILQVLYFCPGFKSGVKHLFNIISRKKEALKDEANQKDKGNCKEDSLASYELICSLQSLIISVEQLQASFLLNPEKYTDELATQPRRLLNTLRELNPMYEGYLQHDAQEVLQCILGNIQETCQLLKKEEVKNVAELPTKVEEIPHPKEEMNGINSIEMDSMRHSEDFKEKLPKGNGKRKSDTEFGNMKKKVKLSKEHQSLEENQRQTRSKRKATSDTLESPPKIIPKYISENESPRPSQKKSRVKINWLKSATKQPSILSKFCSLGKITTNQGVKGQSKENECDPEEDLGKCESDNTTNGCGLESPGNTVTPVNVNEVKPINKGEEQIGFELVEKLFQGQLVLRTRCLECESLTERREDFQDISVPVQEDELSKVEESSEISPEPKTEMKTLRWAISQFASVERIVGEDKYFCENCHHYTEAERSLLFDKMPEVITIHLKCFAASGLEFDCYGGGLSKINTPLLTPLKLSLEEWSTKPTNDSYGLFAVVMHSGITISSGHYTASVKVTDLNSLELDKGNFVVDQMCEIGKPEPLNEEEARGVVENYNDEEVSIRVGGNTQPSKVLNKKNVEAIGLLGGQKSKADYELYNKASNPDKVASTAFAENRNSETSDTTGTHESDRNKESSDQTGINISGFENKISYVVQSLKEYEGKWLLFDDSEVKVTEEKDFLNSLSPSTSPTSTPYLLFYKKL
#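 In this screen, compounds sit with the deubiquitinase complex (1nM) for 15 min at room temperature before Ub-Rho is added at 150nM final. Fluorescence rise is then followed for 6 reads every 60 seconds.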
# USP2a block = USP2a (human) protease inhibition | hit rate 0.01% among 330,000 | Potency, µM (doses to about 38.3 µM), without a hit: top-dose activity change, negative = inhibition, hits mostly inhibitors | O75604 | USP2 core, Ub-CHOP2 coupled fluorogenic reporter, 485/531 | AID 463254;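 further: potency means the concentration at half of the fitted maximal effect; plate controls were DMSO wells for no effect and full inhibition by NEM control for full effect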
#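 Deubiquitinase activity read as fluorescence (485/531 nm) after Ub-CHOP2 cleavage activates the enterokinase reporter on its substrate; USP2 core 10nM, Ub-CHOP2 and substrate 25nM each, 30min compound preincubation then 60min RT; data normalized to NEM, curves fitted.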
# ATXN2 expr inh = inhibitors of ATXN2 expression; HEK-293 ATXN2-luciferase reporter, luminescence, 24 h; Potency, µM (series often up to 57 µM), for the others: top-dose activity change, negative = inhibition, most hits filed as inhibitors; hit rate 0.72% among 360,000; further: potency means the concentration at half of the fitted maximal effect; on the % scale 0 is the no-effect control and ±100 the full control effect; nearly all actives have a fitted effect of over 55% in size
#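 qHTS (up to 57 uM final) was run with 24 h compound exposure of reporter cells at 37 °C. Each well was multiplexed: SteadyGlo luminescence measured ATXN2-luciferase expression after a fluorogenic Gly-Phe-AFC viability readout (25 uM final).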
# IL-1B inflam inh = inflammasome signaling inhibition, IL-1 beta readout. THP-1 LPS/ATP IL-1B secretion, AlphaLISA, 16 h; stronger effect = lower value. activity change, % at 57.5 µM. AID 743279. hit rate 4.7% among 360,000; in the data active means activity change below about -50%; inconclusive means mostly about -30% to -49%; further: on the % scale 0 is the no-effect control and ±100 the full control effect
#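 THP-1 cells pretreated 1 hr with compounds (up to 57.5 uM final), then stimulated with LPS (250 ng/mL final) plus ATP (1.25 mM final); secreted IL-1B measured by AlphaLISA after 16 hr, decreased signal indicating inhibition.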
# ATXN viability = cell viability loss in ATXN counter-screen; AID 651635; hit rate 0.49% among 400,000; Potency, µM (series often up to 56.7 µM), hits mostly cytotoxic; S2 cells (HEK-293 line with an ATXN2-luciferase reporter) viability, CellTiter-Fluor protease fluorescence, 24 h; further: potency means the concentration at half of the fitted maximal effect; nearly all actives have a fitted effect of over 40% in size
# Starred values were filed as active, the others as inactive; i = inactive; ? = inconclusive; . = no result given; ! = a repeat was not active; [ ] = another dose, or the depositor's remark. The list is not random: actives were taken first. Their share in the collection is about 4.8%. Unless noted, the call rests on the fitted dose curve; in most records, active means well fitted curve in the direction sought with a large enough effect; inconclusive means small, poorly fitted or top-dose-only effect, or another doubt; inactive means no such curve, though single readings can be large; an effect the other way counts as inactive or inconclusive.
SMILES,USP1-UAF1 inh,USP2a block,ATXN2 expr inh,IL-1B inflam inh,ATXN viability
COc1ccccc1Nc1cc(C(=O)NCc2cccnc2)c2ccccc2n1,-23.7%,-1.7%,13.3%,29.8,i
Cc1ccc(C(=O)NC(NC(=S)Nc2ccc(S(N)(=O)=O)cc2)C(Cl)(Cl)Cl)cc1 (centres undefined),-12.6%,-0.2%,4.8%,-76.3*,i
CCC(C)c1ccc(S(=O)(=O)N2CCN(C(=O)CN3C(=O)NC(C)(C4CC4)C3=O)CC2)cc1 (centres undefined),-19.8%,.,.,-0.6,i
COCC(=O)Nc1cc(C(=O)N2CCN(c3ccccc3)CC2C)c2c(c1)nc(-c1ccncc1)n2C (centres undefined),.,.,.,.,i
O=C(CCl)N1c2ccccc2Sc2ccc3ccccc3c21,-21.6%,.,.,-104.4*,?
N#C/C(=C\c1c(Oc2ccccc2F)nc2ccccn2c1=O)C(=O)NC1CCS(=O)(=O)C1 (centres undefined),-16.5%,-0.7%,39.4%,?,.
COC(=O)C(Cc1c[nH]c2ccccc12)NC(=O)c1cc(-c2ccc(OC)c(OC)c2)oc1C (centres undefined),-21.1%,-4.1%,12.4%,-64.3*,i
CCCCN(C)CC(O)Cn1cc(/C=C/C(=O)c2ccc(C)cc2)c2ccccc21 (centres undefined),?,-7.2%,.,?,.
CC(C)c1ccc(NC(=O)Nc2nc(C(N)C3CCCCC3)cs2)cc1 (centres undefined),.,.,?,-113.4*,?
C=CCSC(=C(C#N)C#N)c1cc2c([nH]1)CCCC2,-11.8%,-1.8%,-30.1%,-114.6*,i
C=CCOC(=O)C1=C(C)NC(SC)=C(C#N)C1c1ccc(OCC)cc1 (centres undefined),-24.6%,-9.0%,-1.3%,-75.0*!,i
COc1ccc(S(=O)(=O)N2CCOCC2)cc1NC(=O)COc1ccc(C)cc1,1.4%,-1.3%,-12.1%,-50.8*,i
C[C@@H]1CN(Cc2ccc3c(c2)CN(Cc2cccn2-c2ccccn2)CCO3)C[C@H](C)O1,.,.,.,.,i
CCC(c1nnnn1Cc1ccco1)N(CCc1ccccc1)Cc1cc2cc(C)ccc2[nH]c1=O (centres undefined),-17.9%,-4.6%,?,-51.9*,.
CC(C)NC(=O)NC(=O)CN1c2cccc3cccc(c23)S1(=O)=O,-9.0%,2.3%,.,29.0,i
O=C(c1cc2cc(Cl)ccc2[nH]1)N1CCN(Cc2ccc3c(c2)OCO3)CC1,-26.3%,-6.1%,.,-63.6*,i
Fc1ccc2c(c1)C(c1ccc(N3CCOCC3)cc1)=NNC(c1cccs1)=N2,-33.9%,-1.3%,-10.0%,-50.8*,?
CN(Cc1ccccc1)S(=O)(=O)c1ccc(Cl)c(C(=O)N2CCOCC2)c1,-20.5%,.,.,24.8,?
Cc1nc2c(O)c3c(c(O)c2nc1C)C1C=CC3CC1,-14.6%,.,28.2µM*,0.0,5.62µM*
COc1cccc(C=C2SC(=S)NC2=O)c1,-7.8%,.,16.6%,-7.3,i
COc1ccc(C2NC(=S)N3C(c4ccc(OC)c(OC)c4)NC(=S)N23)cc1OC (centres undefined),.,.,.,.,i
Cc1ccc([C@@H]2C[C@H]3[C@@H](CN2S(=O)(=O)c2ccc(C)cc2)C(=O)C[C@@H](c2ccccc2)N3S(=O)(=O)c2ccc(C)cc2)cc1,-13.1%,.,-7.1%,29.5,i
Cc1ccc(C(=O)/C=C/c2ccc(-c3ccccc3[N+](=O)[O-])o2)cc1,-9.1%,-1.4%,-17.4%,-95.5*,i
Oc1ccccc1Nc1nc(NCC2CCCO2)c2ccccc2n1 (centres undefined),-1.1%,3.7%,?,-109.3*,?
O=C(/C=C/c1cccs1)c1cc(Cl)ccc1O,-19.4%,-0.3%,6.3%,-21.0,?
SMILES,USP1-UAF1 inh,USP2a block,ATXN2 expr inh,IL-1B inflam inh,ATXN viability
COc1ccc(N2CCC(CNC(=S)Nc3cccc(C)c3)C2)cc1 (centres undefined),-11.8%,-0.2%,-6.2%,-77.5*,i
COCCNC(=O)CN1C(=O)/C(=C/c2ccccc2)Oc2ccc(C(C)(C)C)cc21,-20.9%,0.1%,.,-52.9*,i
N#C/C(=C1/C(=O)Nc2ccc(Br)cc21)c1ccccn1,-8.8%,2.9%,-2.9%,-61.8*,i
COc1c(CC=C(C)C)cc(C2CC(=O)c3c(O)cc(O)cc3O2)cc1CC=C(C)C (centres undefined),-18.0%,-14.5%,?,?,.
C[C@@H]1CN([C@H](C)CO)C(=O)c2cccc(NC(=O)Nc3ccc(F)cc3)c2O[C@H]1CN(C)C(=O)Nc1ccc(C(F)(F)F)cc1,-24.7%,-0.2%,?,-70.2*,.
O=C(CN1c2ccccc2Sc2ccccc21)NNC(=O)Nc1ccc(Cl)cc1,-5.8%,0.4%,-31.4%,-80.1*,i
Nc1nc(SCC(=O)Nc2cc(Cl)c(Cl)cc2Cl)n[nH]1,-2.0%,0.6%,0.3%,-51.9*,i
OC1(c2cccnc2)CCN(Cc2ccc3c(c2)CN(Cc2cccc4nccnc24)CCO3)CC1,.,.,.,.,i
Cc1cnc(C)c(-c2ccc(O)c(CN3CCN(C=O)CC3)c2)n1,.,.,.,.,i
COc1cccc(-c2sc3ccc(OC)cc3c2-c2ccc(O)cc2)c1,-23.9%,1.2%,?,6.9,?
N#Cc1c(-c2ccccc2)cc(-c2ccccc2)nc1SCC(O)CS(=O)(=O)Cc1ccc(Cl)cc1 (centres undefined),-19.1%,.,-1.5%,.,i
COCCCNC(=O)C1CCCN(c2ncnc3onc(C)c23)C1 (centres undefined),-10.0%,.,-8.2%,.,i
CC(C)Nc1nc(-c2ccccc2)nc(-n2ccnc2)n1,-6.0%,-0.3%,-3.3%,?,i
COc1cc(C(=O)/C=C/c2cccnc2)c([N+](=O)[O-])cc1OC,?,-0.2%,12.6µM*,-99.8*,14.1µM*
COc1ccc(C(CNC(=O)COc2ccc(-c3ccccc3)cc2)N2CCOCC2)cc1 (centres undefined),-14.0%,-6.5%,-23.7%,-60.6*,i
COc1ccc(Cl)cc1NC(=O)C(=O)NCc1ccncc1,-5.5%,-2.3%,-16.4%,-52.2*,i
COc1ccc(C[C@H]2CN3C(=NC[C@@H]3Cc3ccccc3)N2C[C@H](C)NC(=O)CCC2CCCCC2)cc1,.,0.2%,.,.,.
O=C(Nc1cccc(S(=O)(=O)NCc2ccco2)c1)c1cc(-c2ccc(F)cc2)nc2ccccc12,-18.7%,-0.7%,?,-76.9*,?
COc1ccc(Cc2nc(C(=O)Nc3ccccc3)cs2)cc1,-6.4%,0.4%,17.3%,-53.6*,i
COc1ccc(CNC(=O)CN2CCN(S(=O)(=O)c3ccccc3)CC2)cc1,-20.7%,0.7%,.,6.4,i
Cc1cnc(CNC(=O)c2c3n(c(C)cc2=O)-c2ccccc2SC(c2ccsc2)C3)cn1 (centres undefined),.,.,.,.,i
CCCCN1C(=O)/C(=C/C=C2\Oc3ccccc3N2CC)SC1=S,?,28.0%,-12.6%[11.3 µM],-5.1,?
C/C=C(/CCC1NCCc2c1[nH]c1ccccc21)[Si](C)(C)C (centres undefined),?,.,?,-99.4*,?
CC(Nc1ccccc1N1CCCCC1)C(=O)N1CCc2ccccc21 (centres undefined),-1.9%,0.3%,-20.5%,-21.8,i
CCC[C@H]1C[C@H](C(=O)N[C@H]([C@@H]2O[C@H](SC)[C@@H](O)[C@H](O)[C@@H]2O)[C@H](C)O)N(C)C1,.,.,.,.,i

# Screens: PubChem, National Center for Advancing Translational Sciences (NCATS)
